# Data published in paper PMC5540273 (PLoS ONE, 2017).
# Tests used:
# Settings in all cases: concentration: 1 μM, replicates: in singlicate; n = 1
# [1] = test system: MERTK
# [2] = test system: MET
# [3] = test system: T1, MINK
# T1 construct: gene MINK1
# [4] = test system: MKK7
# [5] = test system: MKNK1
# [6] = test system: MKNK2
# [7] = test system: T2, MLCK
# T2 construct: gene MYLK3
# [8] = test system: T3, MLK1
# T3 construct: gene MAP3K9
# [9] = test system: MLK2
# [10] = test system: MLK3
# [11] = test system: MRCKA
# [12] = test system: T4, MRCKB
# T4 construct: gene CDC42BPB
# [13] = test system: MST1R
# [14] = test system: T5, MST1
# T5 construct: gene STK4
# [15] = test system: T6, MST2
# T6 construct: gene STK3
# [16] = test system: T7, MST3
# T7 construct: gene STK24
# [17] = test system: MST4
# [18] = test system: MTOR
# [19] = test system: MUSK
# [20] = test system: MYLK2
# 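Also: KINOMEscan kinase panel screen.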
SMILES,%Inh [1],%Inh [2],%Inh [3],%Inh [4],%Inh [5],%Inh [6],%Inh [7],%Inh [8],%Inh [9],%Inh [10],%Inh [11],%Inh [12],%Inh [13],%Inh [14],%Inh [15],%Inh [16],%Inh [17],%Inh [18],%Inh [19],%Inh [20]
CN1c2ccc(-c3ccc(C(=O)NCCO)cc3)cc2-c2[nH]ncc2S1(=O)=O,0%,2%,46%,0%,0%,0%,0%,29%,27%,18%,0%,5%,0%,5%,35%,10%,0%,23%,0%,0%
Cc1ccc(NC(=O)c2cccc(C#N)c2)cc1-c1ccc(C(=O)Nc2ccncc2)cc1 [GSK1398463],0%,0%,0%,0%,0%,23%,0%,0%,24%,0%,3%,8%,38%,0%,0%,0%,0%,4%,10%,26%
Fc1ccc(-c2ncn(CCCNCc3ccccc3)c2-c2ccncc2)cc1,35%,0%,3%,10%,28%,0%,0%,4%,0%,0%,0%,18%,18%,2%,39%,11%,0%,11%,9%,0%
Cn1ccc2ncnc(Oc3ccc(NC(=O)Nc4cccnc4)c(Cl)c3)c21,6%,15%,0%,0%,10%,0%,0%,14%,2%,0%,0%,0%,15%,12%,0%,10%,0%,0%,7%,0%
Cc1cc(N2CCC(NS(=O)(=O)c3ccc(F)cc3)CC2)nc(Nc2cccc(C#N)c2)n1.O=C(O)C(F)(F)F [GSK1653537],39%,0%,0%,0%,7%,3%,0%,12%,0%,15%,0%,0%,17%,8%,0%,7%,0%,6%,8%,0%
